Assay outcomes (PubChem BioAssay)
TrxR1 substrate – is turned over as a substrate by rat TrxR1. O89049. purified TrxR1 substrate turnover, NADPH consumption readout. Potency, µM (doses to about 114 µM). 390,000 compounds, 0.01% hits; also: nearly all actives have a fitted effect of over 50% in size
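Rat TrxR1, dispensed at 90 nM, was prereduced with 400 uM NADPH (final) for 5 min at ~22 deg C, then incubated with compound 15 min before 400 uM selenite. A first-read NADPH fluorescence drop versus no-compound background flagged substrates.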
PKM2 act – activators of human pyruvate kinase M2; Potency, µM (series often up to 57.5 µM), usual class: activators; 260,000 compounds, 0.34% hits; purified PKM2, Kinase-Glo ATP luminescence, activation; response scale: 0% is enzyme alone, no compound; also: nearly all actives have a fitted effect of over 55% in size
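Purified hPK-M2 (>95%) run at intermediate activity with 0.1 mM ADP and 0.5 mM PEP in 50 mM imidazole pH 7.2, KCl, MgCl2; 1 h room temperature. ATP formed read by Kinase-Glo luminescence; normalized to uninhibited and no-enzyme controls.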
Apoferritin bind – binds horse apoferritin like a general anesthetic; Potency, µM (doses to about 77.5 µM), hits mostly inhibitors; 350,000 compounds, 0.074% hits; P02791; apoferritin/1-aminoanthracene competitive binding, fluorescence; also: nearly all actives have a fitted effect of over 20% in size
Target sequence (P02791 2-175 limits assumed): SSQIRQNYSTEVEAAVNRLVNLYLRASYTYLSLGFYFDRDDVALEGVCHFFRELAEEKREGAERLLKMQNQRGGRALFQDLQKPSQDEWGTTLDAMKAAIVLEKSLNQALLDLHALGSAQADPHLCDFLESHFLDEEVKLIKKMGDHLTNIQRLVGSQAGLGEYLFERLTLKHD
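Concentration-response curves derived by four-parameter Hill fitting of normalized fluorescence, where compounds displaced 1-AMA from 10 uM horse apoferritin following a brief 10 min room-temperature incubation; propofol titration acted as positive control.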
TrxR1 inh – inhibitors of rat thioredoxin reductase 1; recombinant rTrxR1, NADPH fluorescence consumption, selenite substrate; Potency, µM (highest dose often 114 µM), usual class: inhibitors; 390,000 compounds, 1% hits; AID 588453; also: nearly all actives have a fitted effect of over 65% in size
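Rat TrxR1 (90 nM in the dispensed reagent) was pre-reduced with 400 uM NADPH for 5 min at room temperature, then incubated with compound for 15 min. After 400 uM selenite was added, NADPH fluorescence (Ex 340/Em 450 nm) was followed for 8 min.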
IDH1 R132H inh – human IDH1 R132H inhibition; O75874; Potency, µM (series often up to 76.6 µM), most hits filed as inhibitors; IDH1-R132H enzyme, NADPH consumption, diaphorase/resazurin fluorescence; 390,000 compounds, 0.093% hits; also: nearly all actives have a fitted effect of over 65% in size
Target sequence (O75874 whole entry R132H, stated change not applied): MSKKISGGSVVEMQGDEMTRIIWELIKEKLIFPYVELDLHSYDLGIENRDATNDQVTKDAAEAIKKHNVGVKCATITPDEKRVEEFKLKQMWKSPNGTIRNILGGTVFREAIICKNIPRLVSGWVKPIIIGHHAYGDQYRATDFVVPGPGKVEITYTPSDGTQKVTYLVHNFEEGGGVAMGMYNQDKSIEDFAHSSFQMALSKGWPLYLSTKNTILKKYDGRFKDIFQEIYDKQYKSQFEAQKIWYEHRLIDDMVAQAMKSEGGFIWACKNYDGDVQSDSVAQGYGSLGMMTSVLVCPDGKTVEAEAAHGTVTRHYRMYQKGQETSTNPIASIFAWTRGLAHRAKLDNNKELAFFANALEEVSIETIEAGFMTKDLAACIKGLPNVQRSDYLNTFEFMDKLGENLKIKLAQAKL
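IDH1-R132H (0.5 ug/mL) preincubated 30 min with compound, then NADPH (0.016 mM) and alpha-KG (2 mM) added; 80 min at RT, pH 7.5. Remaining NADPH coupled via diaphorase/resazurin to fluorescence (540/590 nm); concentration-response curves normalized to no-enzyme control.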
GALK inhibitor – galactokinase (human) inhibition. P51570. Purified GALK, Kinase-Glo residual ATP luminescence. Potency, µM (doses to about 57.5 µM), usual class: inhibitors. 270,000 compounds, 0.007% hits. AID 1868
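The enzyme phosphorylates galactose (100 uM) using ATP (35 uM); inhibition is detected as higher residual ATP, quantified by bioluminescence after 1 h reaction at room temperature, pH 8.0.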
A number is an active result; [ ] = dose if it differs, or a comment. Most compounds without a hit are left out; they make up all but 1.3% or so of the library. Calls follow the shape of the dose curve; as a rule, active = well fitted curve in the direction sought with a large enough effect; inconclusive = small, poorly fitted or top-dose-only effect, or another doubt; inactive = no such curve, though single readings can be large; an effect the other way counts as inactive or inconclusive.

How did Nc1ccccc1N=Cc1ccc(-c2cccc(Cl)c2)o1 do in these assays?
TrxR1 substrate: inactive; PKM2 act: 28.2µM; Apoferritin bind: inactive; TrxR1 inh: inconclusive; IDH1 R132H inh: inactive; GALK inhibitor: inactive

What do the screens show for `CCOC(=O)c1c(-c2cccs2)csc1NC(=O)CSc1ncn[nH]1`?
TrxR1 substrate: inactive; PKM2 act: 28.2µM; Apoferritin bind: inactive; TrxR1 inh: inactive; IDH1 R132H inh: inactive; GALK inhibitor: inactive

Results for Cn1c(=O)n(Cc2ccccc2)c(=O)c2c1nc1n2CCCN1Cc1ccccc1 ?
TrxR1 substrate: inactive; PKM2 act: inactive; Apoferritin bind: inactive; TrxR1 inh: inactive; IDH1 R132H inh: inactive; GALK inhibitor: inactive

Results for O=C(Nc1cccc(Cl)c1)OCc1cnc(Cl)s1 ?
TrxR1 substrate: inactive; PKM2 act: inactive; Apoferritin bind: 10µM; TrxR1 inh: inactive; IDH1 R132H inh: inactive; GALK inhibitor: inactive

How did Cc1ccc(S(=O)(=O)CCC(=O)Nc2cc(Cl)ccc2-n2cncn2)cc1 do in these assays?
TrxR1 substrate: inactive; TrxR1 inh: 13µM; IDH1 R132H inh: inactive

Results for CCCCOc1ccc(C(=O)CCN2CCCCC2)cc1 ?
TrxR1 substrate: inactive; PKM2 act: inactive; Apoferritin bind: inconclusive; TrxR1 inh: 3.2µM; IDH1 R132H inh: inactive; GALK inhibitor: inactive

Results for Cc1cc(C)c2cc(C#N)c(SCC(=O)NCc3ccco3)nc2c1 ?
TrxR1 substrate: inactive; PKM2 act: inactive; Apoferritin bind: inactive; TrxR1 inh: 56µM; IDH1 R132H inh: inactive; GALK inhibitor: inactive

What do the screens show for `Cc1cc(C)c2ccccc2n1`?
TrxR1 substrate: inactive; TrxR1 inh: inactive

Results for CC1(C)C(=O)OC(C(=O)c2ccccc2)C(C)(C)C1=O (configuration not stated) ?
TrxR1 substrate: inactive; PKM2 act: inactive; Apoferritin bind: 8.91µM; TrxR1 inh: inactive; IDH1 R132H inh: inactive; GALK inhibitor: inactive

How did COc1ccccc1NS(=O)(=O)c1cc(NC(=O)c2[nH]c(C)c(C(C)=O)c2C)ccc1N1CCOCC1 do in these assays?
TrxR1 substrate: inactive; PKM2 act: 15.8µM; Apoferritin bind: inactive; TrxR1 inh: inactive; IDH1 R132H inh: inactive; GALK inhibitor: inactive

Results for COc1ccc(CNC(=O)c2cccc(-n3cnc4cccnc43)c2C)cc1 ?
TrxR1 substrate: inactive; Apoferritin bind: inactive; TrxR1 inh: inactive; IDH1 R132H inh: inactive

Results for CCC(c1nnnn1C(C)(C)CC)N(CCCN1CCOCC1)Cc1cc2cccc(C)c2[nH]c1=O (configuration not stated) ?
TrxR1 substrate: inactive; PKM2 act: inactive; Apoferritin bind: inactive; TrxR1 inh: 35µM; IDH1 R132H inh: inactive; GALK inhibitor: inactive

Results for CC(=O)c1c(C)[nH]c(C(=O)Nc2cccc(S(=O)(=O)N(C)C)c2)c1C ?
TrxR1 substrate: inactive; PKM2 act: inconclusive; Apoferritin bind: inactive; TrxR1 inh: inactive; IDH1 R132H inh: inactive; GALK inhibitor: inactive

What do the screens show for `O=C(CCl)N1N=C(c2ccco2)CC1c1ccco1` (configuration not stated)?
TrxR1 substrate: inactive; PKM2 act: inactive; Apoferritin bind: inactive; TrxR1 inh: 2.5µM; IDH1 R132H inh: inactive; GALK inhibitor: inactive

What do the screens show for `Cc1ccccc1NC(=O)C1CCN(S(=O)(=O)c2c(C)noc2/C=C/c2ccco2)CC1`?
TrxR1 substrate: inactive; Apoferritin bind: inactive; TrxR1 inh: inactive; IDH1 R132H inh: inactive

What do the screens show for `Cn1c2ccccc2c2ncn(Cc3ccc(F)cc3)c(=O)c21`?
TrxR1 substrate: inactive; PKM2 act: inactive; Apoferritin bind: inactive; TrxR1 inh: inactive; IDH1 R132H inh: inactive; GALK inhibitor: inactive

Results for Cc1ccc(C)c(CNC(=O)c2ccc3c(c2)nc2n3CCC(C)C2)c1 (configuration not stated) ?
TrxR1 substrate: inactive; Apoferritin bind: inactive; TrxR1 inh: inactive; IDH1 R132H inh: inactive

Results for Cc1ccc(N2CC(NC(=O)c3ccc(S(=O)(=O)N4CCOCC4)cc3)CC2=O)cc1C (configuration not stated) ?
TrxR1 substrate: inactive; Apoferritin bind: inconclusive; TrxR1 inh: inactive; IDH1 R132H inh: inactive

What do the screens show for `COc1ccc(CCNC(=O)/C=C/c2ccco2)cc1`?
TrxR1 substrate: inactive; PKM2 act: inactive; Apoferritin bind: inactive; TrxR1 inh: 35µM; IDH1 R132H inh: inactive; GALK inhibitor: inactive

How did C=CCN1C(=O)N/C(=C/c2ccc(N3CCOCC3)o2)C1=O do in these assays?
PKM2 act: inconclusive; Apoferritin bind: inactive

What do the screens show for `COC(=O)N1C(=O)[C@](Cc2ccccc2)(c2ccccc2)N1C(=O)OC`?
TrxR1 substrate: inactive; PKM2 act: inactive; Apoferritin bind: inactive; TrxR1 inh: 4µM; IDH1 R132H inh: inactive

What do the screens show for `Cc1ccc(NC2=C(NC(=O)c3ccccc3)C(=O)c3ccccc3C2=O)cc1Cl`?
TrxR1 substrate: inconclusive; PKM2 act: inactive; Apoferritin bind: inconclusive; TrxR1 inh: 1.58µM; IDH1 R132H inh: inactive; GALK inhibitor: inactive

What do the screens show for `O=C1C=CC(=Nc2ccc3c(c2)C(=O)c2ccccc2-3)O1`?
TrxR1 substrate: inactive; TrxR1 inh: inactive[2.29 µM]; IDH1 R132H inh: inactive

What do the screens show for `OC1=C(O)c2nc3cc(F)ccc3nc21`?
TrxR1 substrate: inactive; PKM2 act: inactive; Apoferritin bind: inactive; TrxR1 inh: 1.58µM; IDH1 R132H inh: inactive; GALK inhibitor: inactive

What do the screens show for `CCN(CC)C(=O)c1c(NC(=O)c2ccccc2)sc(C)c1C`?
TrxR1 substrate: inactive; PKM2 act: inactive; Apoferritin bind: inactive; TrxR1 inh: inactive; IDH1 R132H inh: inactive; GALK inhibitor: inactive

How did CCCCCCCCCCCCOC(=O)N1CCN(/[N+]([O-])=N/Oc2ccc([N+](=O)[O-])cc2[N+](C)=O)CC1 do in these assays?
TrxR1 substrate: inactive[0.457 µM]; TrxR1 inh: 50µM

Results for CC(=O)Nc1ccc(NC(=S)NC(=O)C2CCCC2)cc1 ?
TrxR1 substrate: inactive; PKM2 act: inactive; Apoferritin bind: inactive; TrxR1 inh: inconclusive; IDH1 R132H inh: inactive; GALK inhibitor: inactive
